The source of these data is PubChem BioAssay (EPA / NIEHS).

Experiment [1] is described as follows: ATG_TAL_CIS: Attagene CIS-FACTORIAL HepG2 Assay for human TAL Basal Promoter (AID 2282966; active = hit-call score of the fitted dose curve at least 0.9, where 1 is the maximum; inactive = score below 0.9;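 also: background control endpoint measuring basal TAL promoter reporter mRNA not a specific factor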). The note with it: HepG2 Attagene cis-factorial TAL promoter reporter; actives raise or lower the signal. The essentials: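 Transiently transfected HepG2 (cis-regulated reporter units), 24 h treatment, mRNA read by fluorescent CE after RT-PCR; bidirectional fit, DMSO baseline.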

Experiment [2] can be described thus: ATG_TGFb_CIS: Attagene CIS-FACTORIAL HepG2 Assay for human Transforming Growth Factor (TGF) (AID 2282967; active = hit-call score of the fitted dose curve at least 0.9, where 1 is the maximum; inactive = score below 0.9). The note with it: HepG2 Attagene CIS TGFb reporter, mRNA transcription; actives raise or lower the signal. The essentials:
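Readout: fluorescently labeled reporter cDNA fragments resolved by capillary electrophoresis after RT-PCR. Transfected HepG2 cells dosed for 24 h; endogenous TF activity at TGFB1-linked cis element; gain or loss fitted relative to DMSO.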

The target of experiment [3] is Nuclear receptor subfamily 1 group I member 3 (Homo sapiens) (UniProt Q14994). The experiment is described as follows: ATG_CAR_TRANS: Attagene TRANS-FACTORIAL HepG2 Assay for human Constitutive Androstane Receptor (CAR) (AID 2282969).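 Also: activators raise reporter mRNA above DMSO so AC50 marks induction.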 The note with it: HepG2 Attagene TRANS-FACTORIAL CAR reporter. In short, it runs like this: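 Signal is reporter mRNA induction relative to DMSO, measured 24 h after dosing by RT-PCR with fluorescent primer extension and capillary electrophoresis. Human HepG2 liver cells carried transiently transfected chimeric NR-Gal4/GAL4-UAS reporter constructs.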

Experiment [4] has as its target X-box-binding protein 1 (Homo sapiens) (UniProt P17861). The experiment is described as follows: ATG_Xbp1_CIS: Attagene CIS-FACTORIAL HepG2 Assay for human X-box Binding Protein 1 (XBP1) (AID 2282972; active = hit-call score of the fitted dose curve at least 0.9, where 1 is the maximum; inactive = score below 0.9). The note with it: HepG2 XBP1 cis-element reporter, Attagene multiplex; actives raise or lower the signal. In short, it runs like this: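 Human hepatoma HepG2, cis-element reporter system, 24 h treatment; mRNA quantified by RT-PCR/CE fluorescence; fit relative to DMSO.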

Experiment [5] addresses Androgen receptor (Homo sapiens) (UniProt P10275). The experiment is described as follows: ATG_AR_TRANS: Attagene TRANS-FACTORIAL HepG2 Assay for human Androgen Receptor (AR) (AID 2282973). The note with it: HepG2 Attagene TRANS-FACTORIAL AR reporter transcription. In short, it runs like this:
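HepG2 cells transiently transfected with multiplexed GAL4-UAS reporter units and chimeric NR-Gal4 fusion; 24 h compound exposure. Reporter mRNA measured by RT-PCR, 6-FAM labelling, HpaI digestion and capillary electrophoresis; gain-of-signal fitted relative to DMSO baseline.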

Experiment [6] addresses Glucocorticoid receptor (Homo sapiens) (UniProt P04150). The experiment is described as follows: ATG_GR_TRANS: Attagene TRANS-FACTORIAL HepG2 Assay for human Glucocorticoid Receptor (GR) (AID 2282978).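 Also: activators score as hits since higher reporter transcript over DMSO is fitted.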 The note with it: HepG2 Attagene TRANS GR reporter, mRNA transcription. The essentials:
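Exogenous NR-GAL4 fusion activity was assessed through induced GAL4-UAS reporter transcripts in transfected human HepG2 cells, quantified after 24 h by RT-PCR and fluorescent capillary electrophoresis with DMSO as baseline.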

For experiment [7], the target named is Oxysterols receptor LXR-alpha (Homo sapiens) (UniProt Q13133). As to the kind of experiment: ATG_LXRa_TRANS: Attagene TRANS-FACTORIAL HepG2 Assay for human Liver X Receptor alpha (LXRa) (AID 2282980). The note with it: HepG2 Attagene TRANS reporter, LXRa transactivation. The essentials: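 HepG2 cells were transiently transfected with multiplexed reporter units driven by chimeric LXRa–GAL4 fusion proteins, then dosed for 24 h. Reporter mRNA was quantified by RT-PCR, fluorescent labelling and capillary electrophoresis; gain of signal fitted against DMSO baseline.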

Experiment [8] deals with Oxysterols receptor LXR-beta (Homo sapiens) (UniProt P55055). As to the kind of experiment: ATG_LXRb_TRANS: Attagene TRANS-FACTORIAL HepG2 Assay for human Liver X Receptor beta (LXRb) (AID 2282981). The note with it: HepG2 Attagene TRANS GAL4-LXRb reporter, mRNA. The essentials:
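After 24 h chemical treatment of transfected HepG2 cells carrying exogenous NR-Gal4 chimeras, reporter mRNA was quantified by fluorescent RT-PCR and capillary electrophoresis; activity taken as increase over DMSO controls.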

Experiment [9] deals with Hepatocyte nuclear factor 4-alpha (Homo sapiens) (UniProt P41235). As to the kind of experiment: ATG_HNF4a_TRANS: Attagene TRANS-FACTORIAL HepG2 Assay for human Hepatocyte Nuclear Factor 4 alpha (HNF4a) (AID 2282982). The note with it: HepG2 HNF4a transactivation reporter, mRNA readout. In short, it runs like this: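 Activity of an exogenous HNF4a–Gal4 fusion scored as induced GAL4-UAS reporter transcripts after 24 h chemical exposure of transfected human HepG2 cells. Read-out via RT-PCR with 6-FAM labelling and capillary electrophoresis; rise over DMSO baseline.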

Experiment [10] is described as follows: ATG_M_06_TRANS: Attagene TRANS-FACTORIAL HepG2 Assay for M06 Transcription Factor (Internal Marker) (AID 2282983).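 Also: reporter transcript level by RT-PCR then capillary electrophoresis fluorescence.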 The note with it: HepG2 Attagene TRANS M06 internal marker reporter. The essentials:
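In this multiplexed HepG2 system, compounds are incubated 24 h with cells carrying GAL4-UAS reporter units. Reporter RNA is amplified and resolved by capillary electrophoresis, and induction is scored against DMSO.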

The target in experiment [11] is Nuclear receptor subfamily 4 group A member 2 (Homo sapiens) (UniProt P43354). The experiment is described as follows: ATG_NURR1_TRANS: Attagene TRANS-FACTORIAL HepG2 Assay for human Nuclear Receptor Related Protein 1 (NURR1) (AID 2282985). The note with it: HepG2 Attagene TRANS reporter, mRNA readout. In short, it runs like this:
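Reporter transcript induction, measured by RT-PCR with fluorescent labelling, HpaI digestion and capillary electrophoresis, after 24 hr dosing of human HepG2 cells transiently expressing an exogenous NR-Gal4 fusion with GAL4-UAS-driven reporters; DMSO as baseline.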

Experiment [12] deals with Transcriptional activator Myb (Homo sapiens) (UniProt P10242). The experiment is described as follows: ATG_Myb_CIS: Attagene CIS-FACTORIAL HepG2 Assay for human Myeloblastosis (Myb) Proto-Oncogene Transcription Factor (AID 2282986; active = hit-call score of the fitted dose curve at least 0.9, where 1 is the maximum; inactive = score below 0.9). The note with it: HepG2 Attagene CIS-FACTORIAL Myb reporter transcription; actives raise or lower the signal. The essentials:
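In this HepG2 transient-transfection format, cis-regulated reporter mRNA is quantified 24 h post-dosing by RT-PCR with capillary electrophoresis, fitted bidirectionally to DMSO baseline.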

Experiment [13] has as its target Estrogen receptor (Homo sapiens) (UniProt P03372). The experiment is described as follows: ATG_ERa_TRANS: Attagene TRANS-FACTORIAL HepG2 Assay for human Estrogen Receptor alpha (ERa) (AID 2282970). The note with it: HepG2 Attagene TRANS ERa GAL4 reporter, mRNA. In short, it runs like this: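 One of 30 multiplexed endpoints from a HepG2 TRANS system, this one reports ERa-Gal4-driven reporter mRNA. Transcripts were quantified 24 hours post-dosing by fluorescent RT-PCR and capillary electrophoresis, with activity scored as induction over DMSO.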

Experiment [14] addresses Bile acid receptor (Homo sapiens) (UniProt Q96RI1). As to the kind of experiment: ATG_FXR_TRANS: Attagene TRANS-FACTORIAL HepG2 Assay for Farnesoid X Receptor (FXR) (AID 2282979).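 Also: hits raise reporter mRNA above DMSO so AC50 marks FXR activation.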 The note with it: HepG2 Attagene TRANS FXR-GAL4 reporter transcription. The essentials: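 HepG2 cells transiently transfected with reporter constructs in which a chimeric FXR-GAL4 protein drives a GAL4-UAS reporter; 24 h compound exposure. Reporter mRNA measured by RT-PCR, FAM labelling, HpaI digestion and capillary electrophoresis; gain-of-signal versus DMSO.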

The nature of experiment [15]: ATG_M_32_TRANS: Attagene TRANS-FACTORIAL HepG2 Assay for M32 Transcription Factor (Internal Marker) (AID 2282984).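 Also: transcript level of a background control reporter unit measured by RT-PCR and capillary electrophoresis.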 The note with it: HepG2 Attagene TRANS M32 internal marker reporter. The essentials:
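Internal background reporter in transfected HepG2: after 24 h chemical exposure, RNA reverse-transcribed, reporter cDNA amplified, fluorescently labelled and HpaI-cut, then sized by capillary electrophoresis. Gain of signal fitted against DMSO control.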

A short description of experiment [16]: ATG_VDRE_CIS: Attagene CIS-FACTORIAL HepG2 Assay for human Vitamin D Receptor Element (VDRE) (AID 2282968; active = hit-call score of the fitted dose curve at least 0.9, where 1 is the maximum; inactive = score below 0.9). The note with it: HepG2 VDRE cis-reporter transcription, actives raise or lower the signal. The essentials: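 Readout is VDRE-driven reporter mRNA reflecting endogenous factor activity in human HepG2 cells, sampled 24 h post-dose. Quantification used labelled RT-PCR products separated by capillary electrophoresis; bidirectional analysis relative to DMSO.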

Experiment [17] can be described thus: ATG_M_19_TRANS: Attagene TRANS-FACTORIAL HepG2 Assay for M19 Transcription Factor (Internal Marker) (AID 2282974). The note with it: HepG2 Attagene TRANS-FACTORIAL M19 internal marker reporter. The essentials:
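Using RT-PCR and capillary electrophoresis, reporter mRNA from transiently transfected human HepG2 cells was quantified following 24 h exposure; activity was fitted in the positive direction against DMSO.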

For experiment [18], the target named is Steroid hormone receptor ERR1 (Homo sapiens) (UniProt P11474). As to the kind of experiment: ATG_ERRa_TRANS: Attagene TRANS-FACTORIAL HepG2 Assay for human Estrogen-Related Receptor alpha (ERRa) (AID 2282971). The note with it: HepG2 Attagene TRANS reporter, ERRa transactivation. In short, it runs like this:
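HepG2 cells transiently transfected with multiplexed GAL4-UAS reporter units reading chimeric ERRa-Gal4 activity; 24 h compound exposure. Reporter mRNA measured by RT-PCR, 6-FAM labelling, HpaI digest and capillary electrophoresis; gain of signal fitted versus DMSO baseline.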

Experiment [19] deals with Estrogen-related receptor gamma (Homo sapiens) (UniProt P62508). As to the kind of experiment: ATG_ERRg_TRANS: Attagene TRANS-FACTORIAL HepG2 Assay for human Estrogen-Related Receptor gamma (ERRg) (AID 2282977).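 Also: hits increase reporter signal over DMSO so potencies reflect activators.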 The note with it: HepG2 Attagene TRANS reporter, ERRg transactivation. In short, it runs like this:
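Induction of reporter transcripts through a chimeric NR-Gal4 protein is quantified in transfected human HepG2 liver cells after 24 h chemical exposure, using RT-PCR with capillary electrophoresis detection and DMSO as baseline.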

Experiment [20] in a line: ATG_GAL4_TRANS: Attagene TRANS-FACTORIAL HepG2 Assay for GAL4 (Internal Marker) (AID 2282976). The note with it: HepG2 Attagene TRANS GAL4 internal marker reporter. In short, it runs like this: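 HepG2 cells transiently transfected with multiplexed GAL4-UAS reporter constructs were dosed for 24 h. Reporter mRNA was measured by RT-PCR, 6-FAM primer extension, HpaI digestion and capillary electrophoresis, and gain of signal was fitted relative to DMSO.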

Inconclusive results are not listed. Active and inactive are the calls of the source. The calls were made as follows, unless noted: active = hit-call score of the fitted dose curve at least 0.9, where 1 is the maximum; inconclusive = response in the unintended direction; inactive = score below 0.9.

For orientation: AC50 means the midpoint of the concentration-response curve, whichever way the signal moves.

Nuclear receptor subfamily 4 group A member 2 (Homo sapiens), sequence (P43354 whole entry, looked up, the tested form may be a part): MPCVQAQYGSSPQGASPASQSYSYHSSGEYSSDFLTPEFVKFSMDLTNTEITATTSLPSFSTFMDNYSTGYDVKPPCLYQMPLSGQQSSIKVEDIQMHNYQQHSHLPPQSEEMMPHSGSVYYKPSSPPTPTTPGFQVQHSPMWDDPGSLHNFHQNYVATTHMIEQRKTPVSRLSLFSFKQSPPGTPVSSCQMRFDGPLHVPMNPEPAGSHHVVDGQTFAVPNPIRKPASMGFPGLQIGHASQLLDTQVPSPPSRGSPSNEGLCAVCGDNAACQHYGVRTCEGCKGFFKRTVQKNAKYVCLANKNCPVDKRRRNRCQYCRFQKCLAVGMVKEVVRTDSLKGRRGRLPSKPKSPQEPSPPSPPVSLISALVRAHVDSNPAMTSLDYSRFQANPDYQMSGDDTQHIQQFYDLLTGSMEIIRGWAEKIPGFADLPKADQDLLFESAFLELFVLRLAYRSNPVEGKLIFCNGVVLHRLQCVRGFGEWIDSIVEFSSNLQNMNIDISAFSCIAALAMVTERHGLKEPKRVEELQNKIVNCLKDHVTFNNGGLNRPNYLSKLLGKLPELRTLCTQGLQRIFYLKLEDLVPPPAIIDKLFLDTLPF
Androgen receptor (Homo sapiens), sequence (P10275 whole entry, looked up, the tested form may be a part): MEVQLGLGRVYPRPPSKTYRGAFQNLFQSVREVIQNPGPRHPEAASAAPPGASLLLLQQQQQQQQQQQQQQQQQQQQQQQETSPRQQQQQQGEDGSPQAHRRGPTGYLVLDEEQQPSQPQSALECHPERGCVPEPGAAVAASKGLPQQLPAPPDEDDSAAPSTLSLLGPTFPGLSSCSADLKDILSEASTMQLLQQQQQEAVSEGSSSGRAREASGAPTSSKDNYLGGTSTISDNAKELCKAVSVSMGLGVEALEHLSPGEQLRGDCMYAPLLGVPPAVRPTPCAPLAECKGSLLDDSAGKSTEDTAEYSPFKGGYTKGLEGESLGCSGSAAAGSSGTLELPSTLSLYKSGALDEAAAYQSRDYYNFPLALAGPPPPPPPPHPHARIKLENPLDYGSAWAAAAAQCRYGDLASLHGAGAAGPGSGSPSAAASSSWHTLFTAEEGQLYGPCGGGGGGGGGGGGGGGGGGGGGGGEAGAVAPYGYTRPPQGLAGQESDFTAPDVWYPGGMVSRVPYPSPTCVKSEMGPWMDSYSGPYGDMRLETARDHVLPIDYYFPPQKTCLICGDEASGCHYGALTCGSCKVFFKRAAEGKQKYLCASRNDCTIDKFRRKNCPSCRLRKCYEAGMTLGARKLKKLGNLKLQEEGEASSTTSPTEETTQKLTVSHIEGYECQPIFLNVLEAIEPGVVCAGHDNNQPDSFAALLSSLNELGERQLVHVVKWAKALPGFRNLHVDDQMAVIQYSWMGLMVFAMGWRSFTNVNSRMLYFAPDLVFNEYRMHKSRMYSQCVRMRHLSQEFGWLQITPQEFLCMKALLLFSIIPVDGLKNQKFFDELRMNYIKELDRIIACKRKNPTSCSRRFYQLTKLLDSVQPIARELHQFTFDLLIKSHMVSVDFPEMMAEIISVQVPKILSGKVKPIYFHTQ
Oxysterols receptor LXR-beta (Homo sapiens), sequence (P55055 whole entry, looked up, the tested form may be a part): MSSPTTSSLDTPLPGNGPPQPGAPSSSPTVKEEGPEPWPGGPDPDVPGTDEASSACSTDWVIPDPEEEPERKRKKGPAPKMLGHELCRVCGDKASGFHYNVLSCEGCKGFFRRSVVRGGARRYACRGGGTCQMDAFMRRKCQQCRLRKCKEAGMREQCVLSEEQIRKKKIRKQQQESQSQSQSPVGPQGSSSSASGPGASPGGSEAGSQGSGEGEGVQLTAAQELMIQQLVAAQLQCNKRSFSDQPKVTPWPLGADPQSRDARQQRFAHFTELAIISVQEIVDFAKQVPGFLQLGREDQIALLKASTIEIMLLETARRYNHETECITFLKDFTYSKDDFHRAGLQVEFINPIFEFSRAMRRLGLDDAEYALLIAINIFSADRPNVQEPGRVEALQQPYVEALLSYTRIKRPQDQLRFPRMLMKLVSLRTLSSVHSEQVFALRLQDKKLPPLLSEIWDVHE
X-box-binding protein 1 (Homo sapiens), sequence (P17861 whole entry, looked up): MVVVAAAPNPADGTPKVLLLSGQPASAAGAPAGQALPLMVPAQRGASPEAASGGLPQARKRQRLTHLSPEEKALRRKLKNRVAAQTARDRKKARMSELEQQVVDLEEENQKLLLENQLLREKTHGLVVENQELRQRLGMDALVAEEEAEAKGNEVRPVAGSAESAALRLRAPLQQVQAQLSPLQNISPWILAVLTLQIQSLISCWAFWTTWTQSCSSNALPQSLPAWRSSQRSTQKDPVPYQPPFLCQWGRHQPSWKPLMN
Oxysterols receptor LXR-alpha (Homo sapiens), sequence (Q13133 whole entry, looked up, the tested form may be a part): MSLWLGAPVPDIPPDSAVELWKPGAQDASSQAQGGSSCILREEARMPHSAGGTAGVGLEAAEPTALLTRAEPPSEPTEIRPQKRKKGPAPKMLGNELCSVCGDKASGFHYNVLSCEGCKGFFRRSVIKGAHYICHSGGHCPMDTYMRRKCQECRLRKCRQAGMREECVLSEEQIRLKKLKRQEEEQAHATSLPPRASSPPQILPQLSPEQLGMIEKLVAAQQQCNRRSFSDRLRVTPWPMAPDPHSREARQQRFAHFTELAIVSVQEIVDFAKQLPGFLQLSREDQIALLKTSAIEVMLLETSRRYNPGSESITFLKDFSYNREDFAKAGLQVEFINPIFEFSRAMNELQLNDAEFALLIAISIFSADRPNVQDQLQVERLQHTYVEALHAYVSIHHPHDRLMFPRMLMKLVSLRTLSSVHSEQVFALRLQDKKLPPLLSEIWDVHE
Bile acid receptor (Homo sapiens), sequence (Q96RI1 whole entry, looked up, the tested form may be a part): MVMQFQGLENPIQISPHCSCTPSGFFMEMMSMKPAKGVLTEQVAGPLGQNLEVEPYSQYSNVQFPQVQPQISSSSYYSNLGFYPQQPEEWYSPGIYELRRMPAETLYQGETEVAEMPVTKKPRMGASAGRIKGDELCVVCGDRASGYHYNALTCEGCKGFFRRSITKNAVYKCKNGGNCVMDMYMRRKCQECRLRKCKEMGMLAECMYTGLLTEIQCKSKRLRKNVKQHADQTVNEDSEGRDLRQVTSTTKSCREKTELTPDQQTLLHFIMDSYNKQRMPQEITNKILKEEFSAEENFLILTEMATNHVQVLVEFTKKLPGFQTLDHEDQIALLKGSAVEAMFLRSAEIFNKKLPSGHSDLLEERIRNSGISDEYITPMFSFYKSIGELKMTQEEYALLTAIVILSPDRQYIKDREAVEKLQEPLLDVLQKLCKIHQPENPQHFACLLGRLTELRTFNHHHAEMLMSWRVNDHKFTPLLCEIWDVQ
Nuclear receptor subfamily 1 group I member 3 (Homo sapiens), sequence (Q14994 whole entry, looked up, the tested form may be a part): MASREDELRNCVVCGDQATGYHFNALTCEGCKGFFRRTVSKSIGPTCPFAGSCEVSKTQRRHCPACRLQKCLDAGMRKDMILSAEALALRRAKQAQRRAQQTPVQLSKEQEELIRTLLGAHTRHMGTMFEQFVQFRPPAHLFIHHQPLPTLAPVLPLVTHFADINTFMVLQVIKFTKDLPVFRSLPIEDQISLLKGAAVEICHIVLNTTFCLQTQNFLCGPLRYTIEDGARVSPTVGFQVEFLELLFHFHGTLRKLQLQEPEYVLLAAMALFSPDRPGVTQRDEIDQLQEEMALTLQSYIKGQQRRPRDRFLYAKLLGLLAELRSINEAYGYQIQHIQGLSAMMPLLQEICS
Hepatocyte nuclear factor 4-alpha (Homo sapiens), sequence (P41235 whole entry, looked up, the tested form may be a part): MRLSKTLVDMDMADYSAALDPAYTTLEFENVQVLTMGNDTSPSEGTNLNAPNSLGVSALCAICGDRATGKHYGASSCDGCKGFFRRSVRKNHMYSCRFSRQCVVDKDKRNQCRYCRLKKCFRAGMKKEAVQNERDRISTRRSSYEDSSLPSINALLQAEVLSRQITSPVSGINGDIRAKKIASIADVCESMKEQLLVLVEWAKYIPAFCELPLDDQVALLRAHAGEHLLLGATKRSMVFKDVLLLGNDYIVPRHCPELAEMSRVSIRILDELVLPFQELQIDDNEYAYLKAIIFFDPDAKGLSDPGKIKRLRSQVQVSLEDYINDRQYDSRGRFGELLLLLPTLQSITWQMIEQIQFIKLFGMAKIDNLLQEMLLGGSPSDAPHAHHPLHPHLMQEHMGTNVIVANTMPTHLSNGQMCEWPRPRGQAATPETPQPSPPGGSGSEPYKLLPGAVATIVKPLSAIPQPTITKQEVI
Transcriptional activator Myb (Homo sapiens), sequence (P10242 whole entry, looked up): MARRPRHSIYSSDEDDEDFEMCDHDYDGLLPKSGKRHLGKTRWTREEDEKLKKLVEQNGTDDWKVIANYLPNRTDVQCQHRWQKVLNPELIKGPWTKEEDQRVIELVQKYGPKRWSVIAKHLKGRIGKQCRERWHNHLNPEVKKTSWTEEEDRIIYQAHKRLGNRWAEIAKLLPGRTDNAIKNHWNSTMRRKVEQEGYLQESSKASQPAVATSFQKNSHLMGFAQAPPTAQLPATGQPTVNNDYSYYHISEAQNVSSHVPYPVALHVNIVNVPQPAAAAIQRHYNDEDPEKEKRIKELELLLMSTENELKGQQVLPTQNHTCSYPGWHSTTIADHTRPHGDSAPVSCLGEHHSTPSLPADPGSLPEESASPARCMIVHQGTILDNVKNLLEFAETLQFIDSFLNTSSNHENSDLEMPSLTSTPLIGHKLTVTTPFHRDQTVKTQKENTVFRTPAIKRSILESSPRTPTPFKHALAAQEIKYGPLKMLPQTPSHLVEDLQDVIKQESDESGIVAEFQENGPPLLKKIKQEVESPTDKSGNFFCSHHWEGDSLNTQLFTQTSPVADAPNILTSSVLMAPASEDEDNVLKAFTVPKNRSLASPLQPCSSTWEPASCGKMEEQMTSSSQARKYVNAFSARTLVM

As to `COP(=S)(OC)Oc1cc(Cl)c(Cl)cc1Cl`, the call in experiment [1], in experiment [3], in experiment [4], in [5], in experiment [6] and in [7] was inactive. In addition, the call in experiment [8], in experiment [9], in experiment [10], in [11] and in [12] was inactive. In addition, the AC50 in experiment [2] is 79.6 µM (active).
Regarding `CCC(=O)c1ccccc1`, the molecule was classed as inactive in experiment [1], in [2], in experiment [3], in experiment [13], in [4] and in [14]. In addition, the molecule was classed as inactive in experiment [10], in experiment [15] and in experiment [12].
Consider `COc1ccc(OC)c(C=O)c1`, for which the outcome in experiment [1], in [2], in experiment [16], in experiment [4], in experiment [17] and in experiment [6] was inactive. Moreover, the molecule was called inactive in experiment [7], in experiment [9], in experiment [15], in experiment [11] and in experiment [12].
With `Cc1ccc2ccccc2c1C`, the outcome in [1], in experiment [2], in experiment [3], in [13], in [4] and in experiment [5] was inactive. In addition, the molecule was classed as inactive in experiment [17], in experiment [8], in experiment [15] and in [12].
Consider `Cl/C=C/Cl`, for which the molecule was classed as inactive in experiment [1], in experiment [2], in [16], in experiment [4], in experiment [9] and in experiment [10]. In [12], the molecule was classed as inactive.
Consider `O=[N+]([O-])c1ccc(O)c([N+](=O)[O-])c1`, for which the result in experiment [1], in [2], in experiment [18], in experiment [4], in experiment [19] and in experiment [7] was inactive. The outcome in experiment [8], in [10] and in experiment [12] was inactive.
In the case of `Nc1ncc([N+](=O)[O-])s1`, the molecule was classed as inactive in experiment [1], in [2], in experiment [13], in experiment [4], in experiment [17] and in [20]. The molecule was called inactive in experiment [19], in experiment [8], in [10], in experiment [11] and in [12].
Turning to `COC[C@H](C)N(C(=O)CCl)c1c(C)csc1C`, the molecule was called inactive in experiment [1], in experiment [2], in [18], in [4], in experiment [14] and in experiment [8]. The molecule was classed as inactive in experiment [10], in [15], in [11] and in experiment [12].
Regarding `CCC1(c2ccc(N)cc2)CCC(=O)NC1=O` (centres undefined), the outcome in [1], in experiment [2], in [13], in experiment [4], in experiment [5] and in experiment [20] was inactive. Further, the outcome in experiment [14], in [9], in experiment [10] and in experiment [12] was inactive.
